Assay results as given in PubChem BioAssay AID1117361 (Southern Research Institute, 2015).
The campaign covered roughly 3,600 compounds. About 900 (25%) were called active. No rule for the calls is given here. Only a sample is shown. Measured potencies and affinities stand elsewhere.

target: Protein Tat (Human immunodeficiency virus type 1 group M subtype B (isolate HXB2)) (UniProt P04608); test: HIV-1 Tat–TAR interaction blockers – biochemical, fluorescence polarization, FAM-labeled TAR RNA, counter-screen for Vif-APOBEC3G degradation inhibitor project, dose response (AID 1117361); conditions: Tat-TAR RNA binding; series mostly up to 100 µM

Row | SMILES | outcome
1 | CCCN(CCC)S(=O)(=O)c1cc(Br)cc2c1N(C(=O)CC)CC2 | inactive
2 | O=C1CCCC(NCCCCCCNC2=C([N+](=O)[O-])C(=O)CCC2)=C1[N+](=O)[O-] | inactive
3 | CC(NCCO)C(=O)C12CC3CC(CC(C3)C1)C2 (stereo not given) | inactive
4 | CN(C)S(=O)(=O)N1CCC(CCCC2CCN(S(=O)(=O)N(C)C)CC2)CC1 | inactive
5 | CN1CCN(c2nc(-c3cccnc3)nc3ccccc23)CC1 | inactive
6 | C[C@@H]1NC(=O)[C@H](CCC(N)=O)NC(=O)c2cc([N+](=O)[O-])cc(I)c2NCCC[C@@H](C(N)=O)NC1=O | inactive
7 | O=C(COC(=O)c1cc(=O)[nH]c2ccccc12)Nc1cccc(S(=O)(=O)N2CCOCC2)c1 | inactive
8 | CN(Cc1ccccc1)C(=O)c1cccc(N2C(=O)NC3CC2(C)Oc2ccccc23)c1 (stereo not given) | inactive
9 | CCCCCCn1c(SCC(=O)Nc2cc(C)on2)nc2ccccc2c1=O | inactive
10 | NC(=O)c1ccc(NC(=O)CSc2nc3ccccc3c(=O)n2CCCN2CCOCC2)cc1 | inactive
11 | Cc1sc(-c2ccccn2)nc1OC(=O)c1cccc(Cl)c1Cl | inactive
12 | CCCS(=O)(=O)N1CCCC(C(=O)NCCCOC(C)C)C1 (stereo not given) | inactive
13 | CC(C)C(=O)Nc1nnc(Sc2ccc(N(C)C)cc2)s1 | inactive
14 | O=S(=O)(c1ccccc1)N1CCN(S(=O)(=O)N2CCCCC2)CC1 | inactive
15 | COc1cc(C(=O)OCC(=O)N2CCCC2)cc(OC)c1OC | inactive
16 | Cc1ccccc1NC(=O)Cc1nc(COC(=O)Cc2ccccc2F)cs1 | inactive
17 | COc1ccc(S(=O)(=O)NNC(=O)c2sccc2-n2cccc2)cc1 | inactive
18 | COC(=O)CC1Oc2ccccc2N(Cc2ccccc2)C1=O (stereo not given) | inactive
19 | CCOC(=O)C1(Cc2ccc(OC)cc2)CCN(C(=O)c2cccc3nccnc23)CC1 | inactive
20 | O=C(Nc1cccc(C(F)(F)F)c1)c1cc(S(=O)(=O)N2CCCCC2)ccc1N1CCOCC1 | inactive
21 | O=C(CN1CCN(S(=O)(=O)c2ccc(F)cc2)CC1)Nc1cc(C(F)(F)F)ccc1Cl | inactive
22 | Cc1cccc(Cc2nnc(CCC(=O)N(C)C3CCOC3)o2)c1 (stereo not given) | inactive
23 | Cc1noc(C)c1COC(=O)c1cccc(S(=O)(=O)N2CCCCCC2)c1 | inactive
24 | O=C(NCc1cccs1)Nc1cccs1 | inactive

Row | SMILES | outcome
25 | c1ccc(CCc2nn3c(C4COc5ccccc5O4)nnc3s2)cc1 (stereo not given) | inactive
26 | CCOc1ccc(N(CC(=O)NC2CCCCC2)S(=O)(=O)c2c(C)noc2C)cc1 | inactive
27 | CCOc1ccc(N(CC(=O)NCc2ccc(F)cc2)S(=O)(=O)c2c(C)noc2C)cc1 | inactive
28 | C=C(C)Cn1c(C)cc(C)c(S(=O)(=O)c2ccccc2C)c1=O | inactive
29 | C/C(=C\C(=O)c1ccc(Br)cc1)N1CCCCC1 | inactive
30 | O=c1cc(OCc2ccccc2)cc[nH]1 | inactive
31 | NCCOc1ccccc1Cc1ccccc1 | inactive
32 | COc1ccc(OCC(O)CNc2ccc(Br)cc2)cc1 (stereo not given) | inactive
33 | COc1ccc(NCc2nc3ccccc3n2CCOc2ccccc2)cc1 | inactive
34 | COc1cc(Br)c(CNc2cc(C)ccc2C)cc1OC | inactive
35 | O=C(NC(=S)NCCN1CCOCC1)c1ccc(Cl)cc1Cl | inactive
36 | CN(C1=C(NC(=O)c2ccc(Cl)cc2)C(=O)c2ccccc2C1=O)c1ccccc1 | inactive
37 | CC(=O)NCCC(=O)NCc1ccc(F)cc1 | inactive
38 | Cc1cccc(N2CCN(C(=O)c3ccncc3)CC2)c1C | inactive
39 | CCOc1ccc(S(=O)(=O)N2CC(=O)Nc3ccccc32)cc1C#N | inactive
40 | C=CCc1cc(/C=N\NC(=O)CSc2nnc(CCCc3ccc(OC)c(C)c3)o2)cc(OC)c1O | inactive
41 | Cc1ccc(Nc2cnn(C34CC5CC(CC(CC(=O)O)(C5)C3)C4)c(=O)c2Cl)cc1C | inactive
42 | CCOC(=O)CN1C(=O)C(Sc2n[nH]c(-c3ccccc3)n2)CCc2ccccc21 (stereo not given) | inactive
43 | NCCC(=O)N1c2ccccc2Sc2ccccc21 | inactive
44 | CCOc1cc(CNc2ccc(O)cc2)cc(Br)c1OCc1ccccc1F | inactive
45 | COc1cccc(CNCCc2c[nH]c3ccccc23)c1OCc1ccccc1 | inactive
46 | CCOCC(O)CS(=O)Cc1ccccc1 (stereo not given) | inactive
47 | CC(=NNC(=S)SCc1ccccc1)c1ccccn1 | inactive
48 | Cc1cc(C)n2nc(C(=O)Nc3cccnc3)nc2n1 | inactive

Row | SMILES | outcome
49 | O=C(Nc1cccnc1)c1sc(Nc2ccccc2F)nc1-c1ccccc1 | inactive
50 | Cc1cc(NC(=O)CSc2nnc(-c3ccoc3C)n2N)no1 | inactive
51 | CCOC(=O)N1CCN(S(=O)(=O)c2ccc(F)c(C(=O)Nc3cc(C)cc(C)c3)c2)CC1 | inactive
52 | CC(C)OCCCNC(=O)CNC(=O)c1cccs1 | inactive
53 | COc1ccc(S(=O)(=O)N2CCN(C(=O)c3cc(C)on3)CC2)cc1 | inactive
54 | Cc1ccc(C(=O)/C=C/c2cc(C#N)n(C)c2C)cc1 | inactive
55 | CCOC(=O)c1c(NC(=O)CSc2nncs2)sc(C)c1C | inactive
56 | O=C1CCCC2=C1C(O)(C(F)(F)F)C(=O)N2Cc1ccccc1 (stereo not given) | inactive
57 | CCOC(=O)C1=C(C)n2c(s/c(=C/c3cccc([N+](=O)[O-])c3)c2=O)=NC1c1ccc(O)c(OC)c1 (stereo not given) | inactive
58 | CCOC(=O)C1(C)NC(c2ccco2)C2C(=O)N(CC)C(=O)C21 (stereo not given) | inactive
59 | CCN(Cc1ccccc1)S(=O)(=O)c1ccc(C(=O)Nc2nnc(C3CC3)o2)cc1 | inactive
60 | COCCNC(=O)COc1ccc(Br)cc1Cl | inactive
61 | COc1ccc(-c2cc3ccc(OCc4nn[nH]n4)cc3oc2=O)cc1 | inactive
62 | NC(=O)c1ccc(N2CCN(c3ncc(C(F)(F)F)cc3Cl)CC2)cc1 | inactive
63 | O=C(Cn1cc2c(n1)CCCC2)NCc1cccnc1 | inactive
64 | COc1ccc(S(=O)(=O)N2CCC(C(=O)NCCC3=CCCCC3)CC2)cc1C | inactive
65 | O=C(/C=C/c1ccco1)c1cccnc1 | inactive
66 | Clc1ccc(-c2nnc(SCc3ccon3)o2)c(Cl)c1 | inactive
67 | CCOC(=O)c1cccc(NC(=O)CCc2nc(-c3ccc(C)cc3)no2)c1 | inactive
68 | CCCOc1ccc(-c2nnn(CC(=O)OCC)n2)cc1 | inactive
69 | O=C1c2ccccc2C(=O)N1CCc1csc(-c2ccc(F)cc2)n1 | inactive
70 | O=C(O)Cn1c(O)c(C=Nc2ccccc2)sc1=S | inactive
